Screen size: about 5,500 compounds; about 2,000 (36%) were called active. Another 18% or so got no clear call; they are omitted. Rule as the data show it: active = normalized growth mostly below about 0.91 (no sharp cut-off); inconclusive = no clear call, values can overlap the other calls; inactive = mostly above about 0.92. The list shows a part of the results.
Test: chemical genetic growth profiling, strain panel (AID 1159580);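 also: tested at 20 µM; growth read once vehicle control cultures reached saturation at 30 °C; 1 = growth at the plate median or of vehicle wells; lower values mean less growth of the strain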
Details: S. cerevisiae deletion strains, growth OD

Measured: normalized growth

COC(=O)[C@@H](N)CCCN=C(N)N[N+](=O)[O-]
inactive: locus YAL013W, strain DEP1, hits give low values 0.999 | locus YAL040C, strain CLN3, hits give low values 1 | locus YCL061C, strain MRC1 (second series), hits give low values 1 | locus YDR150W, strain NUM1, hits give low values 1.01 | locus YDR363W, strain ESC2, hits give low values 1.01 | locus YER002W, strain NOP16, hits give low values 0.991 | locus YGR078C, strain PAC10, hits give low values 1.01 | locus YMR307W, strain GAS1, hits give low values 0.986 | locus YNL175C, strain NOP13, hits give low values 1 | locus YNL197C, strain WHI3, hits give low values 0.994 | locus YNL224C, strain SQS1, hits give low values 1 | locus YNL322C, strain KRE1, hits give low values 1.02 | locus YOR083W, strain WHI5 (second series), hits give low values 1
